Screens from PubChem BioAssay.
KKLEB cytotox = cytotoxicity in KKLEB CF airway cells, primary screen, cytotoxicity control for CF NF-kB inhibitor project, cell-based, uHTS, fluorescence assay plates. KKLEB CF airway cells viability, ATPlite luminescence, overnight; stronger effect = lower value; cells stimulated with P. aeruginosa culture filtrate. activity change (cytotoxicity), % at 5 µM. 360,000 tested, 0.36% active;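 active means corrected activity change at or below -50% at 5 µM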
CF NFkB block = inhibitors of PAF-induced NF-kB signaling, primary screen, cell-based, GFP fluorescence, uHTS. KKLEB NF-kB-GFP reporter, GFP fluorescence overnight. inhibition, % at 5 µM. 360,000 tested, 0.86% active;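 active means at least 50% inhibition at 5 µM, scaled per plate between neutral and stimulator controls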;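 further: PAF is a Pseudomonas aeruginosa culture filtrate used as stimulus; plate controls were PAF-stimulated DMSO wells for no effect and unstimulated DMSO wells for full effect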
TWEAK Fn14 block = inhibitors of TWEAK-Fn14 signaling, primary screen, luciferase reporter cells, uHTS | TWEAK-stimulated Fn14 reporter cells, luciferase luminescence, 8 h | inhibition, % at 10 µM | 360,000 tested, 2% active | AID 1159606, 2016; in the data active means inhibition above about 50%
Peg3 prom inh-1 = Peg3 promoter-driven luciferase inhibitors, primary screen, cell-based, HeLa, luciferase luminescence; 360,000 tested, 1.7% active; HeLa PEG-Prom luciferase reporter, overnight; AID 588405, 2011; inhibition, % at 20 µM;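 active means inhibition of at least 50% at 20 µM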
TROY NFkB inh = inhibitors of TROY-driven NF-kB signaling, primary screen, Q293 LMP1-TROYcd cells, NF-kB luciferase, uHTS | AID 1347056, 2019 | inhibition, % at 10 µM | Q293 LMP1-TROYcd NF-kB luciferase reporter, 4 h | 360,000 tested, 0.98% active;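 active means compounds whose plate-normalised and pattern-corrected inhibition of the luciferase reporter signal at the single screening dose is 50% or more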
HIF-2a block = HIF-2a reporter inhibitors, primary screen, luminescence, 786-0 RCC cells; 786-0 RCC cells HIF-2a reporter, luciferase luminescence, overnight; inhibition, % at 18.8 µM; 360,000 tested, 0.72% active; AID 624352, 2012;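 active means inhibition of the luminescence signal of 40% or more relative to plate controls, in a single-dose primary screen at 18.75 µM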
Peg3 prom inh-2 = Peg3 promoter reporter inhibitors, retest, confirmation, cell-based, HeLa, luciferase reporter, single concentration; HeLa PEG-Prom luciferase reporter, luminescence, overnight; AID 602417, 2012; shares compounds with Peg3 prom inh-1; 1,300 tested, 84% active; inhibition, % at 20 µM;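 active means at 20 µM dose, 40% or more inhibition averaged across four replicates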
Mdm2-MdmX confirm = retested Mdm2-MdmX interaction blockers, confirmation, cell-based, luminescence, single concentration, set 2 | shares compounds with HIF-2a block | SaOS-2 split-luciferase Mdm2/MdmX complementation | inhibition, % at 8 µM | 740 tested, 99% active;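 active means mean inhibition of the luminescence signal across two replicates at or above 26 percent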
HIF-2a inh conf = HIF-2a reporter inhibitor retest, confirmation, luminescence, 786-0 RCC cells. shares compounds with HIF-2a block. HIF-2a luciferase reporter luminescence, overnight. inhibition, % at 18.8 µM. 1,800 tested, 56% active;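 active means mean inhibition across four replicates of at least 40 percent at the single tested concentration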
HIF-1a cs = HIF-1a luciferase reporter signal reduction – MiaPaCa-2 cells, single concentration, counter-screen for HIF-2a inhibitor project, confirmation; shares compounds with HIF-2a block; MiaPaCa-2 HIF-1a luciferase reporter, desferoxamine, overnight; inhibition, % at 18.8 µM; 1,800 tested, 72% active; AID 651589, 2012;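 active means mean inhibition of the reporter signal across four replicates at the single tested dose of 50% or more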
* hit, by the source's call; . = no result given. The list is not random: actives were taken first. Their share in the collection is about 4%.

SMILES	KKLEB cytotox	CF NFkB block	TWEAK Fn14 block	Peg3 prom inh-1	TROY NFkB inh	HIF-2a block	Peg3 prom inh-2	HIF-2a inh conf	HIF-1a cs	others
Cc1cc(C(=O)COC(=O)c2ccccc2O)c(C)n1Cc1cccs1	-44	13	102*	91*	64*	90*	87*	96*	97*
Cc1c(C#N)c(N)nc2c3c(sc12)NC(=O)CC3c1ccc(Cl)cc1 (configuration not stated)	0	-39	15	68*	11	40*	48*	18	17
COc1ccccc1N1CCN(C(=O)c2ccc3ncsc3c2)CC1	-8	10	-7	-2	-5	-20	.	.	.
COc1ccc(OC)c(NC(=O)c2sc3ncnc(N4CCN(c5ccccn5)CC4)c3c2C)c1	3	-6	2	18	9	-2	.	.	.
CC(C)c1cc(Cn2c3ccccc3c(=O)n2C(C)Cn2cc(C3=CCCCC3)nn2)on1 (configuration not stated)	.	.	.	.	.	19	.	.	.
O=C(O)c1cccc(COc2ccccc2Cl)c1	-6	-19	73*	92*	-10	77*	82*	93*	36	Mdm2-MdmX confirm=78*
CCn1nc(C)cc1-c1nnc(Sc2ncc([N+](=O)[O-])s2)n1C	-82*	95*	17	110*	-6	96*	100*	.	.	Mdm2-MdmX confirm=103*
CC12CCC(=O)C=C1C(O)CC1C2CCC2(C)C1CCC2(O)C(=O)CO (configuration not stated)	-3	3	-6	3	-1	17	.	.	.
O=C(Cn1ncc(Cl)c(Cl)c1=O)N1CCN(Cc2ccccc2)CC1	-68*	88*	87*	103*	56*	96*	95*	61*	106*
CC(Sc1nc(N)cc(N)n1)C(=O)NCCC1=CCCCC1 (configuration not stated)	1	2	5	-24	-2	-3	.	.	.
C[C@H](CO)N1C[C@H](C)[C@@H](CN(C)C(=O)Nc2ccc(C(F)(F)F)cc2)Oc2ccc(NS(=O)(=O)c3ccccc3)cc2C1=O	7	29	-12	0	-6	9	.	.	.
NC(=O)c1cccc(-c2ccnc3c2CC(C(=O)NCc2cccc(Cl)c2)O3)c1 (configuration not stated)	5	-13	-6	5	5	-4	.	.	.
CS(=O)(=O)Nc1cccc(NC(=O)C2Cc3c(-c4cccc(F)c4)ccnc3O2)c1 (configuration not stated)	-13	-11	-20	66*	25	51*	64*	34	89*
CN(C)c1ccc(Nc2nc(N)c3ccccc3n2)cc1	-62*	-19	95*	63*	67*	47*	65*	79*	45
COc1ccc(N(Cc2ccccc2)C(=O)OC(C)(C)C)c(C(=O)N(C)OC)c1	20	-7	-3	-6	15	20	.	.	.
COc1cccc(C(=O)Nc2ccccc2N2CCN(C(=O)c3ccccc3)CC2)c1	6	-16	-14	3	0	-13	.	.	.
CCN(CC)S(=O)(=O)c1ccc(C(=O)N2CCN(c3ncccn3)CC2)cc1	-10	3	8	18	0	11	.	.	.
COc1cccc(CNCCSc2nnnn2C)c1	-6	11	3	-9	-8	18	.	.	.
Cc1cc(C(=O)COC(=O)c2ccccc2Br)c(C)n1CC1CCCO1 (configuration not stated)	-32	15	92*	54*	71*	55*	78*	68*	90*
COC(=O)[C@]12CCCCC=C1N(Cc1cccc3ccccc13)C(=O)[C@H](CC(=O)N1CCCCC1)C2	.	.	10	.	9	1	.	.	.
Cc1nnsc1C(=O)N/N=C/c1ccccc1	-4	-14	-16	-13	-12	5	.	.	.
O=C(NCCc1ccccc1)c1ccc2c(c1)OCCO2	-27	-47	99*	105*	83*	84*	90*	91*	95*
CC(C)c1ccc(OCC(=O)NC2CC(C)(C)NC(C)(C)C2)c(Br)c1	3	-3	8	1	9	-15	.	.	.
CCCCNc1nc(=S)n(-c2ccccc2)c(C)c1C(C)=O	2	7	11	114*	4	51*	94*	-12	30
CCCCCCCCCCCCCCCC(O)C[N+](C)(C)CCO (configuration not stated)	-62*	54*	-61	104*	2	62*	87*	52*	92*
CC(=O)Oc1ccc(N2C(=O)C3C4C=CC(CO)(O4)C3C2=O)cc1 (configuration not stated)	-1	5	-5	26	7	-1	.	.	.
Cn1nnnc1Sc1ncnc2scc(-c3ccsc3)c12	7	47	72*	95*	33	66*	96*	49*	100*	Mdm2-MdmX confirm=103*
COc1cc(NS(C)(=O)=O)ccc1Nc1c2ccccc2nc2ccccc12	10	-119	-213	102*	-86	55*	93*	.	.	Mdm2-MdmX confirm=98*
Cc1ccc(C(=O)Nc2nnc(-c3ccncc3)o2)cc1	-2	-5	-5	-51	-28	-75	.	.	.
Oc1[nH]c2ccc(Br)cc2c1N=NC(=S)N1CCOCC1	0	32	105*	76*	49	68*	85*	.	.	Mdm2-MdmX confirm=99*
